# Results with a measured potency or affinity are listed apart. The source made the active and inactive calls. No rule for the calls is given here.
# Experiment: OVCAR4 cell viability loss – plate reader, dry powder, SA11, cytotoxicity control for PAX8 inhibitor project, dose response (AID 743150)
# Conditions: series mostly up to 35 µM; activity change, negative = cytotoxicity: at the top concentration
row,Structure (SMILES),"activity change, negative = cytotoxicity"
1,O=C(C[C@H]1CC[C@H]2[C@@H](COC[C@@H](O)CN2S(=O)(=O)c2cccc(Cl)c2)O1)Nc1ccc(-c2ccccc2)cc1,-2.05% (inactive)
2,CC(=O)N1CCOc2ccc(S(=O)(=O)N3CCN(c4cccc(C(F)(F)F)c4)CC3)cc21,-18% [at 50 µM] (inactive)
3,COc1cccc(C#Cc2ccc([C@@H]3[C@@H](C#N)N(C(=O)C4CCCCC4)[C@H]3CO)cc2)c1,-0.859% (inactive)
4,COc1ccccc1C#Cc1ccc([C@@H]2[C@@H](C#N)N(C(=O)C3CCCCC3)[C@H]2CO)cc1,9.35% (inactive)
5,N#C[C@@H]1[C@@H](c2ccc(-c3cccc(F)c3)cc2)[C@H](CO)N1C(=O)NC1CCCC1,7.32% (inactive)
6,CC1(C)CC(=O)c2sc(NC(=O)CCS(=O)(=O)c3ccccc3)nc2C1,-33.8% [at 50 µM] (inactive)
7,C[C@H](CO)N1C[C@H](C)[C@@H](CN(C)S(=O)(=O)c2ccc(Cl)cc2)OCCCC[C@H](C)Oc2ccc(NS(=O)(=O)c3ccccc3)cc2C1=O,-9.96% (inactive)
8,O=C(C[C@@H]1C[C@H]2c3cc(NS(=O)(=O)c4ccc(F)cc4)ccc3O[C@H]2[C@H](CO)O1)NCc1ccc(Cl)cc1,-45.6% (inactive)
9,Cc1ccc(S(=O)(=O)Nc2ccc3c(c2)C(=O)N([C@@H](C)CO)C[C@H](C)[C@@H](CN(C)C(=O)Nc2cccc4ccccc24)OCCCC[C@@H](C)O3)cc1,-17.1% (inactive)
10,O=C(Nc1ccc(OCC(F)(F)C(F)F)c(C(F)(F)F)c1)c1ccccc1O,-26.7% [at 50 µM] (inactive)
11,COc1cccc(C#Cc2ccc([C@@H]3[C@@H](C#N)N(C(=O)C4CCCCC4)[C@@H]3CO)cc2)c1,-5.64% (inactive)
12,CCCC#Cc1ccc([C@H]2[C@@H](C#N)N(C(=O)C3CCCCC3)[C@H]2CO)cc1,-7.16% (inactive)
13,N#C[C@H]1[C@H](c2ccc(C#CC3CCCC3)cc2)[C@@H](CO)N1C(=O)Nc1ccc(F)cc1,-23.7% (inactive)
14,C[C@H]1CN([C@@H](C)CO)C(=O)CCCn2nncc2CO[C@@H]1CN(C)C(=O)Nc1ccc(-c2cccs2)cc1,32.7% (inactive)
15,Cc1ccccc1OCC(=O)Nc1cccc(C(=O)O)c1,11.9% [at 50 µM] (inactive)
16,C[C@H](CO)N1C[C@H](C)[C@@H](CN(C)Cc2ccc(C(F)(F)F)cc2)Oc2ccc(NS(=O)(=O)c3ccccc3)cc2CC1=O,4.05% (inactive)

row,Structure (SMILES),"activity change, negative = cytotoxicity"
1,N#C[C@@H]1[C@@H](c2ccc(C#Cc3ccccc3F)cc2)[C@H](CO)N1C(=O)C1CCCCC1,5.8% (inactive)
2,CCCC#Cc1ccc([C@@H]2[C@@H](C#N)N(S(=O)(=O)c3cccc(F)c3)[C@H]2CO)cc1,8.16% (inactive)
3,C[C@@H]1CN([C@@H](C)CO)S(=O)(=O)c2ccc(C#Cc3ccncc3)cc2O[C@H]1CN(C)C(=O)Nc1ccc2c(c1)OCO2,-32.7% (inactive)
4,N#C[C@@H]1[C@@H](c2ccc(C3=CCCCC3)cc2)[C@@H](CO)N1C(=O)NC1CCCCC1,6.62% (inactive)
5,COCC(=O)N1[C@H](CO)[C@H](c2ccc(-c3cccnc3)cc2)[C@@H]1C#N,52.3% (inactive)
6,COC(=O)[C@@]1(CCS(=O)(=O)c2ccccc2)N=C(c2ccc(OCCCO)cc2)O[C@H]1c1ccccc1,30.5% [at 50 µM] (inactive)
7,COc1cccc(C#Cc2ccc([C@@H]3[C@H](C#N)N(C(=O)c4ccccn4)[C@H]3CO)cc2)c1,11.8% (inactive)
8,N#C[C@H]1[C@@H](c2ccc(C3=CCCC3)cc2)[C@@H](CO)N1C(=O)NC1CCCCC1,-6.6% (inactive)
9,COc1ccc(S(=O)(=O)Nc2ccc3c(c2)CC(=O)N([C@@H](C)CO)C[C@@H](C)[C@@H](CN(C)Cc2ccc(-c4ccccc4)cc2)O3)cc1,-8.32% (inactive)
10,C[C@@H]1CN([C@@H](C)CO)S(=O)(=O)c2ccc(C#C[C@@H](C)O)cc2O[C@H]1CN(C)Cc1ccc(-c2ccccc2)cc1,16.7% (inactive)
11,C[C@H](CO)N1C[C@H](C)[C@H](CN(C)C(=O)Nc2ccc(-c3cccs3)cc2)OCc2cnnn2CCCC1=O,50.2% (inactive)
12,N#C[C@H]1[C@@H](c2ccc(C#Cc3cccc(F)c3)cc2)[C@@H](CO)N1C(=O)C1CCCC1,4.15% (inactive)
13,O=C1/C(=C/c2ccccc2)SC(=S)N1CC(=O)N1CCCCC1c1cccnc1 (stereo unspecified),26.6% [at 50 µM] (inactive)
14,C[C@H]1CN([C@@H](C)CO)C(=O)Cc2cc(NC(=O)NC3CCCCC3)ccc2O[C@@H]1CN(C)Cc1ccc(-c2ccccc2)cc1,0.265% (inactive)
15,Cc1ccc(S(=O)(=O)Nc2ccc3c(c2)nc(CCN2CCCC2)n3C)cc1,-9.44% [at 50 µM] (inactive)
